Potency and max response data for 24 compounds are collected here from PubChem BioAssay (Tox21).

Structures are written as SMILES. Results filed as inconclusive are left out. Unmarked numbers belong to inactive results. The source made the active and inactive calls. Calls follow the shape of the dose curve; as a rule, active = well fitted curve in the direction sought with a large enough effect in the repeat runs; inconclusive = weak or mixed curves; inactive = no such curve, though single readings can be large; an effect the other way counts as inactive or inconclusive.

Experiment [1] in a line: qHTS RealTime-Glo MT Cell Viability Assay in HepG2 cells - 40 hour (AID 1224870). Also: nearly all actives have a fitted effect of over 50% in size. In short, it runs like this: (§1)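 HepG2 cells (600/well) mixed with RealTime-Glo MT reagent, settled 5 h at 37 C/5% CO2 before compound addition. Nonlytic NanoLuc luminescence from viable-cell prosubstrate reduction read repeatedly during 40 h treatment at 37 C.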
The nature of experiment [2]: A CellTox Green Cytotoxicity Assay to monitor cytotoxicity in HEK293 cells - 40 hour (AID 1224871). Also: nearly all actives have a fitted effect of over 45% in size. Also: potency is read from the fitted curve at half-maximal effect. Put shortly: (§2)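 HEK293 cells premixed with CellTox Green dye were seeded at 600 cells/well and left 5 h at 37 C/5% CO2 before pin transfer of 23 nL compound in DMSO. Fluorescence from dye bound to dead-cell DNA was read during 40 h treatment.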
Experiment [3] in a line: qHTS RealTime-Glo MT Cell Viability Assay in HEK293 cells - 16 hour (AID 1224872). Also: top concentration of the series differs between compounds; nearly all actives have a fitted effect of over 50% in size. Put shortly: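 Tox21 10K qHTS, HEK293, 600 cells/well, RealTime-Glo reagent co-dispensed with cells; 5 h preincubation, compound by pintool, 37 C, luminescence at 0–40 h.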
A short description of experiment [4]: qHTS RealTime-Glo MT Cell Viability Assay in HepG2 cells - 8 hour (AID 1224873). Also: nearly all actives have a fitted effect of over 55% in size. In short, it runs like this: as §1
The nature of experiment [5]: qHTS RealTime-Glo MT Cell Viability Assay in HEK293 cells - 40 hour (AID 1224874). Also: nearly all actives have a fitted effect of over 50% in size. The following applies: RealTime-Glo luminescence; max response: active compounds read low. In short, it runs like this: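 HEK293 cells mixed with RealTime-Glo reagents (NanoLuc plus cell-permeant prosubstrate) at 600 cells/well, preincubated 5 h at 37 C/5% CO2, then given 23 nL compound in DMSO. Nonlytic luminescence from viable cells was read at 0, 8, 16, 24, 32 and 40 h.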

Experiment [6] is described as follows: A CellTox Green Cytotoxicity Assay to monitor cytotoxicity in HEK293 cells - 24 hour (AID 1224875). Also: series mostly up to about 77 µM; nearly all actives have a fitted effect of over 45% in size. Put shortly: as §2
A short description of experiment [7]: qHTS RealTime-Glo MT Cell Viability Assay in HepG2 cells - 32 hour (AID 1224877). Also: nearly all actives have a fitted effect of over 55% in size. In short, it runs like this: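 Cells + NanoLuc/prosubstrate dispensed (600 cells/well) → 5 h at 37 C/5% CO2 → compounds in DMSO transferred → 40 h incubation at 37 C, luminescence read at 0, 8, 16, 24, 32, 40 h.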
Experiment [8] is described as follows: A CellTox Green Cytotoxicity Assay to monitor cytotoxicity in HepG2 cells - 40 hour (AID 1224879). Also: nearly all actives have a fitted effect of over 40% in size. Also: potency is read from the fitted curve at half-maximal effect. Put shortly: (§3)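 HepG2 cells were seeded together with the CellTox Green dye at 600 cells/well, left 5 h at 37 C/5% CO2, then given compounds in DMSO. Fluorescence from dye bound to dead-cell DNA was read repeatedly over 40 h of treatment at 37 C.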
Experiment [9] is described as follows: A CellTox Green Cytotoxicity Assay to monitor cytotoxicity in HepG2 cells - 16 hour (AID 1224876). Also: nearly all actives have a fitted effect of over 45% in size. Also: potency is read from the fitted curve at half-maximal effect. Put shortly:
as §3

The nature of experiment [10]: A CellTox Green Cytotoxicity Assay to monitor cytotoxicity in HepG2 cells - 24 hour (AID 1224878). Also: nearly all actives have a fitted effect of over 45% in size. Also: potency is read from the fitted curve at half-maximal effect. Put shortly: as §3
% is scaled to controls: 0 for no effect and ±100 for the full control effect.

Regarding `O=C1CC[C@@H](C(=O)O)N1`, the Potency result in experiment [1], in experiment [2], in [3], in experiment [4], in experiment [6] and in experiment [7] was “inactive” throughout. Besides, the Potency entry in [8] is “inactive”. Besides, the max response in [5] was 0.932%.

On to `COc1ccc(CCN(C)CCCN2CCc3cc(OC)c(OC)cc3CC2=O)cc1OC`, for which the Potency result in experiment [1], in [2], in experiment [3], in experiment [4], in [9] and in experiment [7] was “inactive” in each case. The Potency entry in [10] and in [8] was “inactive” in each case. Also, the max response in experiment [5] was 9.42%.

Turning to `CCC(C)(C)C(=O)O`, the Potency entry in [1], in experiment [2], in experiment [3], in experiment [4], in experiment [6] and in [7] was “inactive” in each case. The Potency entry in [8] is “inactive”. Moreover, the max response in experiment [5] was -0.784%.

Consider `COc1cc(OC)c2ccc(=O)oc2c1`, for which the Potency entry in [1], in experiment [2], in [3], in experiment [4], in experiment [9] and in experiment [7] was “inactive” in each case. Also, the Potency entry in experiment [10] and in experiment [8] was “inactive” in each case. Further, the max response in experiment [5] is -23.1%.

As to `CC(=O)OCC(C)C`, the Potency result in [1], in experiment [2], in experiment [3], in experiment [4], in [9] and in [7] was “inactive” in each case. The Potency entry in experiment [10] and in experiment [8] was “inactive” throughout. In [5], the max response was 1.5%.

For `Nc1ccn([C@H]2CS[C@@H](CO)O2)c(=O)n1`, the Potency entry in [1], in [2], in experiment [3], in experiment [4], in experiment [9] and in experiment [7] was “inactive” each time. Also, the Potency result in [10] and in experiment [8] was “inactive” in each case. Also, in experiment [5], the max response was -7.77%.

Turning to `O=C(O)CCC(=O)OC[C@@H](NC(=O)C(Cl)Cl)[C@H](O)c1ccc([N+](=O)[O-])cc1`, the Potency entry in [1], in [3], in experiment [4] and in experiment [7] was “inactive” each time. Besides, the Potency is 21.3 µM (active) in [2], 9.52 µM (active) in [9], 19 µM (active) in experiment [10] and 19 µM (active) in experiment [8]. In addition, the max response in [5] was 5.1%.

Regarding `CC1CCc2nccnc21` (configuration not stated), the Potency entry in experiment [1], in [2], in experiment [3], in experiment [4] and in experiment [7] was “inactive” each time. Besides, the max response in experiment [5] is -2.75%.

Regarding `C[C@@H]1C[C@H]2[C@@H]3CCC4=CC(=O)C=C[C@]4(C)[C@@]3(F)[C@@H](O)C[C@]2(C)[C@@]1(O)C(=O)COP(=O)(O)O`, the Potency entry in [1], in [2], in [3], in [4], in experiment [6] and in experiment [7] was “inactive” in each case. Also, the Potency entry in [10] and in [8] was “inactive” throughout. For the same compound, in [5], the max response was -21.2%.

As for `CCCCCCCCCCCC(=O)OCC(O)CO` (configuration not stated), the Potency result in [1], in experiment [2], in experiment [3], in experiment [4], in [7] and in [10] was “inactive” throughout. In addition, the Potency result in experiment [8] was “inactive”. Further, the max response in experiment [5] was 6.6%.

As for `Cc1cccc(C)c1NC(=O)c1cc(S(N)(=O)=O)c(Cl)cc1O`, the Potency entry in [1], in experiment [2], in [3], in [4], in experiment [7] and in experiment [10] was “inactive” throughout. Further, the Potency result in experiment [8] is “inactive”. For the same compound, in [5], the max response was 1.94%.

With `CCCCCCCCCCCCCC(=O)OCC(O)CO` (configuration not stated), the Potency entry in [1], in experiment [2], in experiment [3], in [4], in experiment [9] and in experiment [7] was “inactive” each time. Moreover, the Potency entry in experiment [10] and in [8] was “inactive” throughout. In experiment [5], the max response was -0.733%.

In the case of `Cc1ccccc1S(N)(=O)=O`, the Potency result in experiment [1], in experiment [2], in [3], in [4], in experiment [7] and in experiment [10] was “inactive” throughout. In addition, in [8], the Potency entry was “inactive”. Also, the max response in [5] was 8.27%.

Regarding `CCCCOCCOC(=O)c1cccnc1`, the Potency result in [1], in experiment [2], in [3], in experiment [4], in experiment [9] and in experiment [7] was “inactive” in each case. Moreover, the Potency result in experiment [8] was “inactive”. The max response in experiment [5] is 0.954%.

Turning to `CC(C)C(=O)OCCOc1ccccc1`, the Potency result in experiment [1], in [2], in experiment [3], in [4], in experiment [9] and in [7] was “inactive” throughout. Also, the Potency result in [10] and in [8] was “inactive” each time. In addition, in experiment [5], the max response is 2.62%.

For the compound `COC(=O)c1sccc1S(N)(=O)=O`, the Potency entry in experiment [1], in experiment [2], in experiment [3], in [4], in experiment [9] and in experiment [7] was “inactive” throughout. The Potency result in experiment [10] was “inactive”. In addition, the max response in experiment [5] was -18.1%.

Take `Nc1nc2ccc(OC(F)(F)F)cc2s1`: the Potency entry in experiment [1], in [2], in [3], in experiment [4], in experiment [6] and in experiment [9] was “inactive” throughout. Also, the Potency result in experiment [7] is “inactive”.

As to `CCCCCCC(O)CCOC(C)=O` (configuration not stated), the Potency result in experiment [1], in experiment [2], in [3], in [4], in [9] and in experiment [7] was “inactive” each time. Moreover, the Potency result in [10] and in [8] was “inactive” in each case. Moreover, the max response in experiment [5] is 0.328%.

Take `Nc1nc(-c2ccc([N+](=O)[O-])cc2)cs1`: the Potency entry in experiment [1], in experiment [2], in experiment [3], in [4], in experiment [6] and in experiment [7] was “inactive” each time. Also, the Potency entry in [8] is “inactive”. Moreover, in [5], the max response is -14.1%.

For `C1CCCCC1`, the Potency entry in experiment [1], in [2], in experiment [3], in experiment [4], in experiment [9] and in experiment [7] was “inactive” each time. The Potency result in experiment [8] is “inactive”. In addition, the max response in [5] is 1.11%.

Turning to `CCCCOC(=O)CCCCC(=O)OCCCC`, the Potency entry in [1], in experiment [2], in experiment [3], in experiment [4], in experiment [6] and in [7] was “inactive” in each case. In addition, the Potency entry in [10] and in experiment [8] was “inactive” each time. For the same compound, in experiment [5], the max response was 0.321%.

Regarding `O=C1OC[C@H](Cc2cccc(O)c2)[C@H]1Cc1cccc(O)c1`, the Potency result in experiment [1], in [2], in experiment [3], in experiment [4], in experiment [7] and in experiment [10] was “inactive” each time. In experiment [8], the Potency result is “inactive”. For the same compound, in experiment [5], the max response is -19.7%.

Turning to `COc1ccc(/C=C/C(=O)c2ccc(OC)cc2OC)cc1`, the Potency entry in [1], in experiment [2], in experiment [3], in experiment [4], in experiment [6] and in experiment [7] was “inactive” throughout.

Turning to `COC1CCC=CO1` (configuration not stated), the Potency result in experiment [1], in [2], in experiment [3], in experiment [4], in experiment [9] and in experiment [7] was “inactive” each time. The Potency entry in experiment [8] was “inactive”. In addition, the max response in experiment [5] was 9.69%.
